# Pf growth 48h – Primary qHTS for delayed death inhibitors of the malarial parasite plastid, 48 hour incubation; Potency, µM (series often up to 28.7 µM), hits mostly inhibitors; P. falciparum luciferase growth in erythrocytes, 48 h; AID 504832, 2011; 5.9% of 310,000 active
#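 Luciferase-expressing P. falciparum in infected erythrocytes (2% hematocrit, 0.1% parasitemia final) in RPMI 1640/0.5% Albumax were exposed to compound for 48 hours at 37 C, 5% CO2; growth read as luminescence.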
# Vaccinia Venus – qHTS for Stage-Specific Inhibitors of Vaccinia Orthopoxvirus: Venus Reporter Primary qHTS. Vaccinia virus Venus reporter expression, fluorescence. 0.46% of 330,000 active. Potency, µM (highest dose often 36.5 µM), usual class: inhibitors; calls by dose curve; tested in A549 cells; further: nearly all actives have a fitted effect of over 30% in size
# Pf growth 96h – Primary qHTS for delayed death inhibitors of the malarial parasite plastid, 96 hour incubation. P. falciparum luciferase reporter growth, 96 h. Potency, µM (series often up to 28.7 µM), hits mostly inhibitors. 6.9% of 320,000 active
#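 Parasite growth measured via integrated firefly luciferase reporter in P. falciparum. Infected erythrocytes at 2% hematocrit, 0.05% parasitemia final were treated 96 hours at 37 C under 5% CO2, and luminescence was read.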
# AMA1 RON2 block – qHTS for Inhibitors of AMA1-RON; Towards Development of Antimalarial Drug Lead: Primary Screen. Plasmodium falciparum AMA1 (3D7) - RON2 peptide interaction. 0.2% of 360,000 active. AlphaScreen AMA1-biotinylated RON2 peptide binding. Potency, µM (titrated, usually from 58.2 µM), actives largely listed as inhibitors; further: nearly all actives have a fitted effect of over 45% in size
#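 AMA1 (3D7) with his tag at 25 nM final met compounds first, then biotinylated RON2 peptide at 25 nM; detection used donor plus acceptor beads, 10 µg/mL apiece, read by AlphaScreen after 30 min at room temperature.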
# VACV mCherry inh – qHTS for Stage-Specific Inhibitors of Vaccinia Orthopoxvirus: mCherry Reporter Primary qHTS. Vaccinia virus mCherry reporter infection, fluorescence. 0.63% of 310,000 active. Potency, µM (doses to about 36.5 µM), hits mostly inhibitors; calls by dose curve; tested in A549 cells; further: nearly all actives have a fitted effect of over 35% in size
# Numbers stand for hits; n = inactive; u = inconclusive; x = no result shown; [ ] = remark or other dose. A selection: hits, their analogues and other compounds. The true share with any hit is near 8.7%. Unless noted, the call rests on the fitted dose curve; in most records, active means well fitted curve in the direction sought with a large enough effect; inconclusive means small, poorly fitted or top-dose-only effect, or another doubt; inactive means no such curve, though single readings can be large; an effect the other way counts as inactive or inconclusive.
SMILES,Pf growth 48h,Vaccinia Venus,Pf growth 96h,AMA1 RON2 block,VACV mCherry inh
COc1cc2nc(N3CCCN(C)CC3)nc(N(C)C3CCN(C)CC3)c2cc1OC,x,10µM,x,x,10µM
CC(=O)N1CCc2cc(S(=O)(=O)NC(Cc3ccccc3)C(=O)Nc3ccc(C)cc3C)ccc21 (centres undefined),x,n,x,x,n
CN(CC1CCN(CCc2cccc(C(F)(F)F)c2)CC1)C(=O)c1ccccc1,n,x,u,n,x
CCOC(=O)C1CCCCN1Cc1cccc(Oc2ccccc2)c1 (centres undefined),u,n,u,n,u
Cc1ccccc1N=Nc1ccc(O)c2ncccc12,0.37µM,u,u,n[11.6 µM],3.55µM
Cc1ccccc1COC(=O)c1ccc(-c2nnn(Cc3ccccc3F)n2)cc1,x,n,x,x,n
COc1ccc(/C=N/Nc2nc(-c3ccc(C)cc3)c(NC(C)=O)s2)cc1,2.3µM,n,4.7µM,n,10µM
CC1=Nc2cc(C(=O)NCCN3CCOCC3)ccc2Sc2c(C)ccc(C)c21,u,x,11.7µM,n,x
Cc1cc(C)c2nc(C)cc(N/N=C/c3ccc(O)cc3)c2c1,0.13µM,u,n,n,u
Cc1ccc(NC(=O)Cn2cc(C(=O)c3cccs3)c3ccccc32)cc1C,x,n,x,x,n
O=[N+]([O-])c1ccc(NCCO)c2ncccc12,n,n,n,n,n
COc1ccc(Cn2ccc3nc(C)c(C(=O)Nc4ccc(OC)cc4)cc3c2=O)cc1,x,n,x,x,n
C/C(=N\N=C(N)N)c1ccc(Cl)c(Cl)c1,4.15µM,u,u,n,u
O=C1CC[C@@H](CN(Cc2cccnc2)C2CCN(c3ccc(NC(=O)c4cnccn4)cc3)CC2)N1,x,n,x,x,n
CCc1cc2c(=O)n(Cc3ccco3)c(SCC(=O)N3CCCc4ccccc43)nc2s1,9.28µM,x,n,n,x
CN1CCC(OC(=O)COc2ccccc2)CC1,n,x,11.7µM,n,x
Cc1cccc(CNC(=O)c2cnn(-c3nccc(-c4ccccc4C(F)(F)F)n3)c2C)n1,x,n,x,x,n
Cc1ccc(C(=O)NNC(=O)c2ccc(NC(=O)C(C)(C)C)cc2)cc1,n,x,15µM,n,x
COc1ccc(OC)c2[nH]c(=O)c(CCNC(=O)c3ccc(S(=O)(=O)N4CCCCC4)cc3)cc12,9.3µM,n,n,n,n
C=C(C)CSc1nc2ncccc2[nH]1,n,n,n,n,x
CCOC(=O)C1(Cc2ccc(OC)cc2)CCN(C(=O)Cn2cnnn2)CC1,n,n,1.9µM,n,n
COC(=O)c1ccc(Nc2nnc(-c3ccc(C)c(S(=O)(=O)NCC4CCCO4)c3)c3ccccc23)cc1 (centres undefined),7.4µM,n,u,n,n
CC1=NN(c2ccccc2)C(=O)C1N=Nc1ccc(S(N)(=O)=O)cc1 (centres undefined),u,x,n,n,x
COc1ccc(CCNC(=O)Cn2nnc(-c3ccc(N(C)C)cc3)n2)cc1OC,n,n,4.1µM,n,n
N#Cc1cccc(NC(=O)CNc2cccc(S(=O)(=O)N3CCCC3)c2)c1,10µM,n,u,n,n
SMILES,Pf growth 48h,Vaccinia Venus,Pf growth 96h,AMA1 RON2 block,VACV mCherry inh
COc1ccc(NC(=O)C(C)N2Cc3ccccc3C2=O)cc1OC (centres undefined),x,n,x,x,n
Nc1ccn([C@@H]2O[C@H](CO)[C@H](O)C2(F)F)c(=O)n1,1.9µM,x,1.5µM,x,x
O=c1nc(Nc2ccc(OCc3ccccc3)cc2)sc2ncccc12,n,n,n,n,0.79µM
CCOC(=O)N1CCN(C(=O)c2cc3c(-c4cccc(OC)c4)nn(C)c3s2)CC1,n,n,n,n,n
CCOC(=O)C1(CCOc2ccccc2)CCN(Cc2ccc(O)c(Cl)c2)CC1,u,x,u,n,x
COc1ccc(OC)c(NC(=O)c2cc(S(=O)(=O)N(C)C)ccc2N2CCCC2)c1,13.1µM,n,u,n,n
Cc1c(N=Nc2c(O)[nH]c(=S)[nH]c2=O)c(=O)n(-c2ccccc2)n1C,n,n,u,n,n
COc1ccc(-c2cc3nc(C)c(CCC(=O)NC4CCCCC4)c(C)n3n2)c(OC)c1,x,n,x,x,n
CCc1ccc(NS(=O)(=O)c2ccc3oc(=O)c4ncn(CC)c4c3c2)cc1,x,n,x,x,n
CCCCC[C@]12Cc3ccccc3C(O1)c1c(cc(C)oc1=O)O2,n[5.75 µM],x,0.67µM,x,x
Oc1ccccc1C=NNc1nc2ccccc2s1,x,n,x,n,u
COc1ccc(NC(=O)C2CCN(C(=O)c3sc4nc[nH]c(=O)c4c3C)CC2)cc1Cl,x,n,x,x,n
COc1ccc(C[C@H]2CN3C(=NC[C@@H]3Cc3ccccc3)N2CCNC(=O)CCC2CCCCC2)cc1,3.7µM,u,2.94µM,n,u
